Data from the supplement of paper PMC3334620.
Whole data set: some 33,000 sequences, median “E-score (-0.5 to 0.5)” near -0.0059, cut for the highest 2% near 0.26. Only a selection was taken, and the highest values are over-represented in it overall.

target: T1, Cin5 (UniProt P40917); test: PBM E-score (8-mer binding enrichment) (E-score (-0.5 to 0.5)); higher = stronger / more preferred TF binding; conditions: protein concentration: 100 nM; construct: GST-full length
T1 sequence: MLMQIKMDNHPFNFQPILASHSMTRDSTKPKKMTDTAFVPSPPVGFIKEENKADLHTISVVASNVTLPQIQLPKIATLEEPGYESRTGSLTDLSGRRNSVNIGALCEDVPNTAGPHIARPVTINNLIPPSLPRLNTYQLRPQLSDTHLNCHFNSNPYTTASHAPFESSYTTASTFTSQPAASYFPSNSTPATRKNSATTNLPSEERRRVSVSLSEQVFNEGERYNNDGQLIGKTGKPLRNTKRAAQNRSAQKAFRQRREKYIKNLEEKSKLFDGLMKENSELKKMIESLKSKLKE
Protocol: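 Universal 'all 10-mer' protein binding microarrays (Agilent AMADID 015681) probed with GST-tagged S. cerevisiae TFs (full-length or DBD) made by in vitro transcription/translation (PURExpress), about 100-200 nM. Bound TF was detected with fluorescent anti-GST. Each ungapped 8-mer (which stands for itself and its reverse complement) is scored by the PBM enrichment score (E-score), a modified Wilcoxon-Mann-Whitney statistic from -0.5 to +0.5, computed with the Universal PBM Analysis Suite. Scale: above 0.35 generally sequence-specific binding.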

Sequence | PBM E-score
TACCCATA | 0.0256
AAATAACA | 0.171
GCACTCCA | -0.111
AAATTAGG | 0.102
AAAGCTGA | -0.056
ATTGTTAC | 0.276
GATCCCTA | -0.0517
GATATCGA | 0.0864
TATCCCGA | 0.125
AGAACCTG | -0.127
GAATGTAA | 0.241
ATCTCGCA | 0.00313
TAAAAACA | 0.174
GCATATGA | 0.197
CGCTTAGC | -0.0166
AAGGATCG | 0.00025
ATATAACC | 0.188
CTTACTAA | 0.313
CATAAGCG | 0.267
CACAGCAG | 0.0514
CTTACTAC | 0.202
CCGCCACG | -0.222
CGGGGCAC | -0.242
ATAAGCGA | 0.267
AGCTTACT | 0.201
ACAGACAG | 0.195

Sequence | PBM E-score
GGATATTA | 0.143
ATTATCCC | 0.151
CGATGGCA | -0.0471
AAACCTTG | 0.072
GGCAACTA | 0.0726
ATATACTA | 0.318
ATACCTAA | 0.286
ACGCTTAG | 0.0472
AATAAATA | 0.293
AAATATTG | 0.222
ATTCCGAG | 0.182
CACGTTGA | -0.095
CATAATTC | 0.138
ATTACAAG | 0.131
CTCATTTC | -0.04
CATGATAG | 0.0148
AAATATAA | 0.203
CGCGTCGA | 0.0758
ATGTGGTG | 0.114
GCAGCACA | 0.00715
CACGTGGG | -0.172
GACTCCAA | -0.226
GCTTACCA | 0.381
GTGACTAA | 0.123
ATAGTTTA | 0.0429
GGCTTACC | 0.169

Sequence | PBM E-score
CGCGGTAC | -0.0212
AATGTTGA | -0.014
GAAGATTA | 0.197
AAACAATG | 0.196
CGGGATTA | 0.294
CCGTAAGA | -0.122
GAGTATTA | 0.178
GCAGTACC | -0.0675
AACGCTAT | 0.0739
ATGTTGTG | 0.151
GATTATTA | 0.316
CACTGAAA | 0.108
CCTTCATA | 0.0109
AGCTTATG | 0.296
CACATAAA | 0.183
ATATATTC | 0.248
CGGAGACC | -0.167
TTAATTAA | 0.183
ATAAATAG | 0.102
CGTGGAAG | 0.129
TACCGGTA | 0.0137
AGTCAACT | -0.157
AATAATCT | 0.345
ACAGACAA | 0.28
AGTATCCC | 0.0604
AAACTCAT | 0.205

Sequence | PBM E-score
GTCAGCGA | -0.0481
CTCTATAC | -0.0333
CCACAGAC | -0.0305
TAACGGAA | 0.322
GCCGCTAC | -0.0553
ATATTAAC | 0.28
AAACATGG | 0.0681
ATCGTAAT | 0.385
ACTATAGG | -0.0568
GATTACGC | 0.301
ATAGTTGC | 0.272
CATCCCTA | 0.122
GGATCAGA | -0.042
GCAATATA | 0.185
CCCTGTGC | -0.18
CATTAGTA | 0.188
GGCCATAA | 0.0497
AATAACCT | 0.061
AAGTCTAA | -0.0864
GACAGCTC | -0.237
GCTTGAAA | 0.0153
ATAAATAA | 0.321
CAACGACC | -0.0159
CGTGAGTA | 0.0731
TATACTGA | 0.274
ACTGATTA | 0.249

Sequence | PBM E-score
AATACGTA | 0.313
CGTAGTGC | -0.0666
ATCACTGC | 0.0947
CTTAGTAA | 0.392
AGCGGCTG | -0.125
GGACAGGA | -0.275
ACTATTAT | 0.137
CTATAGTC | -0.063
ATATTAAT | 0.362
CTCTAAGC | 0.0569
TGGGGTAA | 0.0776
GGTAACCA | -0.151
CTTACATC | 0.213
CACCTTGA | 0.00105
ATTTCCCA | 0.165
GTATTGTA | 0.274
TATGCTCA | 0.132
ACTAGCAA | 0.00926
AATATATA | 0.18
ACCAATTA | 0.266
CGTATTAG | 0.109
CTGCTTAA | 0.00628
TAACATGA | 0.071
CTATATAG | 0.103
CTTTGGTA | -0.205
GCGTATTA | 0.0794

Sequence | PBM E-score
AGATTAGA | -0.0761
CTGGGAAG | -0.0869
AGAGGAGC | -0.233
AATATAGG | 0.317
CTATATAA | 0.0999
GATGACAC | 0.0142
CATTATTA | 0.223
GTATCACA | 0.154
ATAGGGCA | -0.0914
ATTGCGTA | 0.287
CTGATAAC | -0.054
AAATACTA | 0.112
ATAGATAG | 0.0352
CCGCGCGG | 0.307
AAAAATTA | 0.227
ACGGAGAG | 0.00731
CGTATTTA | 0.308
AGACAGAG | -0.0616
CGTGCGGC | -0.139
CGCAACTA | 0.267
CCAAAGCG | -0.0566
GCTCTTAA | -0.0595
ACAGCTTA | 0.195
CCGTAATC | 0.329
GTGCCAGA | -0.293
AAATGGAA | 0.0906

Sequence | PBM E-score
GAATATTA | 0.274
ATACCATA | 0.259
TCGGCCGA | 0.0246
ATGCCCCA | -0.0481
AGCTTACA | 0.351
TAAGAAGA | 0.122
ACCGTTTA | -0.034
AAGGGTGA | -0.0502
CTATAAGA | 0.0762
CTCGCGAC | 0.107
AATTCGCG | 0.0954
AAATATTT | 0.141
CCCCGGTC | -0.2
AATACAAT | 0.154
AGCTCTCC | -0.174
AGGATTAT | -0.0477
ATTTATAA | 0.299
CCAATATA | 0.0434
ATATCAAA | 0.166
TCTAAACA | -0.115
CAATAAGG | -0.0974
